Source: PubChem BioAssay (EPA / NIEHS)
Inconclusive results are not listed. Calls of active or inactive are those of the source. The calls were made as follows, unless noted: active = hit-call score of the fitted dose curve at least 0.9, where 1 is the maximum; inactive = score below 0.9.

How the values were obtained:
[1] = ATG_TAL_CIS: Attagene CIS-FACTORIAL HepG2 Assay for human TAL Basal Promoter (AID 2282966); details: HepG2 Attagene cis-factorial TAL promoter reporter; actives raise or lower the signal;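 also: background control endpoint measuring basal TAL promoter reporter mRNA not a specific factor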
Procedure, shortened: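 Readout: reporter mRNA, fluorescence by CE. System: HepG2, transient multi-reporter transfection, endogenous TF activity. Exposure: 24 h. Analysis: bidirectional, DMSO-normalized; background control.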

[2] = ATG_TGFb_CIS: Attagene CIS-FACTORIAL HepG2 Assay for human Transforming Growth Factor (TGF) (AID 2282967); details: HepG2 Attagene CIS TGFb reporter, mRNA transcription; actives raise or lower the signal
Procedure, shortened: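 Endogenous TGFB1-linked transcription factor activity read as reporter mRNA via RT-PCR and capillary electrophoresis, 24 h after dosing transiently transfected HepG2 cells. Gain or loss of signal fitted relative to DMSO.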

[3] = ATG_VDRE_CIS: Attagene CIS-FACTORIAL HepG2 Assay for human Vitamin D Receptor Element (VDRE) (AID 2282968); details: HepG2 VDRE cis-reporter transcription, actives raise or lower the signal
Procedure, shortened: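 RT-PCR/CE readout of reporter mRNA; HepG2, transient transfection, 24 h dosing; DMSO baseline; bidirectional analysis.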

[4] = target: X-box-binding protein 1 (Homo sapiens) (UniProt P17861); assay: ATG_Xbp1_CIS: Attagene CIS-FACTORIAL HepG2 Assay for human X-box Binding Protein 1 (XBP1) (AID 2282972); details: HepG2 XBP1 cis-element reporter, Attagene multiplex; actives raise or lower the signal
Sequence of X-box-binding protein 1 (Homo sapiens) (P17861 whole entry, looked up): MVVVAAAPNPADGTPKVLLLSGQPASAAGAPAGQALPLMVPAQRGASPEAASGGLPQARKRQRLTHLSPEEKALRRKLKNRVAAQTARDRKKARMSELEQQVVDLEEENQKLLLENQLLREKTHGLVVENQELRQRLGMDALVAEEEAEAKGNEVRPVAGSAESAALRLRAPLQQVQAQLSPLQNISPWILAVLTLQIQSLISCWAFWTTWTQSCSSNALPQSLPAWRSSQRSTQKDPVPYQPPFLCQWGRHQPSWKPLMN
Procedure, shortened: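 HepG2 cells transiently transfected with multiple cis-element reporter units report endogenous TF activity; 24 h exposure, then reporter mRNA measured by RT-PCR, 6-FAM labelling, HpaI digestion and capillary electrophoresis. Bidirectional fitting versus DMSO.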

[5] = ATG_GAL4_TRANS: Attagene TRANS-FACTORIAL HepG2 Assay for GAL4 (Internal Marker) (AID 2282976; active = hit-call score of the fitted dose curve at least 0.9, where 1 is the maximum); details: HepG2 Attagene TRANS GAL4 internal marker reporter
Procedure, shortened: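 Fluorescence from capillary electrophoresis of labelled RT-PCR products quantifies reporter mRNA induction after 24 h dosing of HepG2 cells carrying transfected GAL4-UAS reporter transcription units. Vehicle DMSO serves as baseline.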

[6] = target: Estrogen-related receptor gamma (Homo sapiens) (UniProt P62508); assay: ATG_ERRg_TRANS: Attagene TRANS-FACTORIAL HepG2 Assay for human Estrogen-Related Receptor gamma (ERRg) (AID 2282977; active = hit-call score of the fitted dose curve at least 0.9, where 1 is the maximum;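 also: hits increase reporter signal over DMSO so potencies reflect activators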); details: HepG2 Attagene TRANS reporter, ERRg transactivation
Procedure, shortened: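 HepG2 cells transiently transfected with multiplexed GAL4-UAS reporter units driven by chimeric NR-Gal4 proteins; 24 h exposure. Reporter mRNA quantified by RT-PCR, fluorescent labelling, HpaI digestion and capillary electrophoresis; gain of signal vs DMSO.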

[7] = target: Oxysterols receptor LXR-alpha (Homo sapiens) (UniProt Q13133); assay: ATG_LXRa_TRANS: Attagene TRANS-FACTORIAL HepG2 Assay for human Liver X Receptor alpha (LXRa) (AID 2282980; active = hit-call score of the fitted dose curve at least 0.9, where 1 is the maximum); details: HepG2 Attagene TRANS reporter, LXRa transactivation
Sequence of Oxysterols receptor LXR-alpha (Homo sapiens) (Q13133 whole entry, looked up): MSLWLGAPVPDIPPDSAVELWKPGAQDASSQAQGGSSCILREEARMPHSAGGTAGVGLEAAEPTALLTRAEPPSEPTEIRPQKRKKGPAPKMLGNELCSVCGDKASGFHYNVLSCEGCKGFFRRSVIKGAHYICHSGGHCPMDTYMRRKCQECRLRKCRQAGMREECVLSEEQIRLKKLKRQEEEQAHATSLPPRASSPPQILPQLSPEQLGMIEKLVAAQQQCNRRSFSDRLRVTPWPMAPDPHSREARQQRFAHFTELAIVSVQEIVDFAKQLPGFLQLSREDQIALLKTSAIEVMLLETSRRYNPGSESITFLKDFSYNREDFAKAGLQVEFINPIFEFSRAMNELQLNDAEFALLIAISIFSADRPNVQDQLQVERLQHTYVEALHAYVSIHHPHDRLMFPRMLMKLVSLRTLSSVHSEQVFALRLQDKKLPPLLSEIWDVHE
Procedure, shortened: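 Transient HepG2 transfectants, 24 h dosing, RT-PCR/CE mRNA reporter quantitation; gain-of-signal vs DMSO.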

[8] = ATG_M_06_TRANS: Attagene TRANS-FACTORIAL HepG2 Assay for M06 Transcription Factor (Internal Marker) (AID 2282983; active = hit-call score of the fitted dose curve at least 0.9, where 1 is the maximum;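 also: reporter transcript level by RT-PCR then capillary electrophoresis fluorescence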); details: HepG2 Attagene TRANS M06 internal marker reporter
Procedure, shortened: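 Measured by capillary electrophoresis of fluorescently labelled RT-PCR products, this endpoint reflects reporter mRNA in HepG2 cells harbouring exogenous NR-GAL4 reporter constructs after 24 h exposure, with DMSO as baseline.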

[9] = ATG_M_32_TRANS: Attagene TRANS-FACTORIAL HepG2 Assay for M32 Transcription Factor (Internal Marker) (AID 2282984; active = hit-call score of the fitted dose curve at least 0.9, where 1 is the maximum;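 also: transcript level of a background control reporter unit measured by RT-PCR and capillary electrophoresis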); details: HepG2 Attagene TRANS M32 internal marker reporter
Procedure, shortened: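 Human hepatoma HepG2, transient MRTU transfection, 24 h treatment. RNA → RT-PCR → fluorescent primer extension → HpaI digest (2 h, 37 C) → CE. Positive-direction fit vs DMSO.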

[10] = target: Nuclear respiratory factor 1 (Homo sapiens) (UniProt Q16656); assay: ATG_NRF1_CIS: Attagene CIS-FACTORIAL HepG2 Assay for human Nuclear Respiratory Factor 1 (NRF1) Orphan Gene (AID 2282987); details: HepG2 NRF1 cis-element reporter, Attagene multiplex; actives raise or lower the signal
Sequence of Nuclear respiratory factor 1 (Homo sapiens) (Q16656 whole entry, looked up): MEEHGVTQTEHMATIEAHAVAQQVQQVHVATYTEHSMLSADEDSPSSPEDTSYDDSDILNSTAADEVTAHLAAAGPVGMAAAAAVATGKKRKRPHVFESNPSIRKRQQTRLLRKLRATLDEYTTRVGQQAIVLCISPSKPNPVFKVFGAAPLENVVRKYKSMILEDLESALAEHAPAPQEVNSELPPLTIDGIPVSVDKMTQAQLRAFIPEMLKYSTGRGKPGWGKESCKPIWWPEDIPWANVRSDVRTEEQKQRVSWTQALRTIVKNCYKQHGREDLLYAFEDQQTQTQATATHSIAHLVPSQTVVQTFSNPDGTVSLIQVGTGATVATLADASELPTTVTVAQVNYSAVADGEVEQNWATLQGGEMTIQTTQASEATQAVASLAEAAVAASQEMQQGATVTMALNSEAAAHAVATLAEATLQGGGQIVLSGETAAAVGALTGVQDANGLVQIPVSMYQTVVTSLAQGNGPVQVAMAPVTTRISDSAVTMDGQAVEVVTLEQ
Procedure, shortened: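 Human hepatoma HepG2 cells carrying transfected promoter-regulated reporter units were incubated with test chemicals for 24 h. Reporter transcripts were measured by RT-PCR plus capillary electrophoresis, and endpoints derived by bidirectional fitting with DMSO as baseline.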

[11] = ATG_NFI_CIS: Attagene CIS-FACTORIAL HepG2 Assay for human Nuclear Factor I (NFI) (AID 2282989); details: HepG2 cis-regulatory reporter, NFI response element transcription; actives raise or lower the signal
Procedure, shortened: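 Reporter transcripts were measured by RT-PCR with fluorescent primer extension and capillary electrophoresis 24 h post-treatment. HepG2 cells carried transiently transfected cis-regulated reporter constructs reporting endogenous factor activity; gain or loss fitted against DMSO baseline.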

[12] = target: Myc proto-oncogene protein (Homo sapiens) (UniProt P01106); assay: ATG_Myc_CIS: Attagene CIS-FACTORIAL HepG2 Assay for human Myelocytomatosis (Myc) Proto-Oncogene Transcription Factor (AID 2282990); details: HepG2, Attagene cis-reporter transcription factor activity; actives raise or lower the signal
Sequence of Myc proto-oncogene protein (Homo sapiens) (P01106 whole entry, looked up): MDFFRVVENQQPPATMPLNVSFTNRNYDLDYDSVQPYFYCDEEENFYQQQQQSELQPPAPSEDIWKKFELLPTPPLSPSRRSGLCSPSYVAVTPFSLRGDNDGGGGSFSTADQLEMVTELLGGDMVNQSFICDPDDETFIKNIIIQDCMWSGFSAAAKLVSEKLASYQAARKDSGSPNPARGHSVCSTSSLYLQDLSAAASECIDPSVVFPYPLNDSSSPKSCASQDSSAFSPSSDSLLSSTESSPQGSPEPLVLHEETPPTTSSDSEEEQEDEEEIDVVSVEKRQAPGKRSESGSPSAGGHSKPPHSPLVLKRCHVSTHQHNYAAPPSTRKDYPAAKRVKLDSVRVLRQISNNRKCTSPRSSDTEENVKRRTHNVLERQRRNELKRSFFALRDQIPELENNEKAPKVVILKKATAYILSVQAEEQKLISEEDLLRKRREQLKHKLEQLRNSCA
Procedure, shortened: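 Multiplexed cis-reporter transcription in HepG2 cells after 24 h chemical treatment. Reporter mRNA measured by RT-PCR and capillary electrophoresis fluorescence; activity fitted bidirectionally against DMSO control.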

[13] = target: Glucocorticoid receptor (Homo sapiens) (UniProt P04150); assay: ATG_GR_TRANS: Attagene TRANS-FACTORIAL HepG2 Assay for human Glucocorticoid Receptor (GR) (AID 2282978; active = hit-call score of the fitted dose curve at least 0.9, where 1 is the maximum;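 also: activators score as hits since higher reporter transcript over DMSO is fitted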); details: HepG2 Attagene TRANS GR reporter, mRNA transcription
Sequence of Glucocorticoid receptor (Homo sapiens) (P04150 whole entry, looked up): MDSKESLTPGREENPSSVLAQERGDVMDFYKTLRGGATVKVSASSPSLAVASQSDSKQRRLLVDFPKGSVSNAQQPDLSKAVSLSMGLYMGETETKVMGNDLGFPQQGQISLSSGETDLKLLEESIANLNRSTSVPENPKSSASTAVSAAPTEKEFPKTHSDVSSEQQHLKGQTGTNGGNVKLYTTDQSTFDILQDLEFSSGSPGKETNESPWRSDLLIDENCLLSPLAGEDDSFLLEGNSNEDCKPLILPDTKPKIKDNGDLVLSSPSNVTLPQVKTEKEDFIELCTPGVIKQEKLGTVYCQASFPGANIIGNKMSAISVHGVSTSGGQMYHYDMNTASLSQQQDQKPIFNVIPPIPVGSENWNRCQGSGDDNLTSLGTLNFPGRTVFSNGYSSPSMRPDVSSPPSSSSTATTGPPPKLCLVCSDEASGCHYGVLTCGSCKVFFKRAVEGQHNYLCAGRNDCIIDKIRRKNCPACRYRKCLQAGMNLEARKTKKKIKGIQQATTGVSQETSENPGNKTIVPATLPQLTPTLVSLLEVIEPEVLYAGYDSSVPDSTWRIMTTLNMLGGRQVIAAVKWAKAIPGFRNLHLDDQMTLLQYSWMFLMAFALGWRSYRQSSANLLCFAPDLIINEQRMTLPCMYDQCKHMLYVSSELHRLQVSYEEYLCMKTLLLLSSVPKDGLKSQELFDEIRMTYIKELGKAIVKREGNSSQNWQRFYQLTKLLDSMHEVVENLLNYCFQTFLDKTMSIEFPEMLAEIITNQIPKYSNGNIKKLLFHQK
Procedure, shortened: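 Multiplexed TRANS reporter system, HepG2; 24 h exposure; RNA → oligo(dT) RT → reporter-specific PCR → 6-FAM primer extension → HpaI cut → CE fluorescence. Gain-of-signal vs DMSO.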

[14] = target: Steroid hormone receptor ERR1 (Homo sapiens) (UniProt P11474); assay: ATG_ERRa_TRANS: Attagene TRANS-FACTORIAL HepG2 Assay for human Estrogen-Related Receptor alpha (ERRa) (AID 2282971; active = hit-call score of the fitted dose curve at least 0.9, where 1 is the maximum); details: HepG2 Attagene TRANS reporter, ERRa transactivation
Sequence of Steroid hormone receptor ERR1 (Homo sapiens) (P11474 whole entry, looked up, the tested form may be a part): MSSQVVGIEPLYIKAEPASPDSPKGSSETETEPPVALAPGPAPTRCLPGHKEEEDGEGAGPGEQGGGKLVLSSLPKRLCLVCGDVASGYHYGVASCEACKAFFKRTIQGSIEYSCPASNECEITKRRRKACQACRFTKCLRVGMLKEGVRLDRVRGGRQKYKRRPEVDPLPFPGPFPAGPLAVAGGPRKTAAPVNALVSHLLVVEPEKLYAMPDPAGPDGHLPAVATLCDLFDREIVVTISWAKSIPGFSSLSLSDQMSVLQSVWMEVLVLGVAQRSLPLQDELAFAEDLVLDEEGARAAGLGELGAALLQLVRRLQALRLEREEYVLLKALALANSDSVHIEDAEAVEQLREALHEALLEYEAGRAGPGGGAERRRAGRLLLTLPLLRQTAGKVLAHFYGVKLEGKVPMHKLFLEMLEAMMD
Procedure, shortened: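 HepG2 cells were transiently transfected with multiple GAL4-UAS reporter units, then dosed with compound for 24 h. Total RNA was reverse-transcribed, reporter cDNA PCR-amplified and fluorescently labelled, and fragments resolved by capillary electrophoresis; induction was compared with DMSO.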

[15] = target: Oxysterols receptor LXR-beta (Homo sapiens) (UniProt P55055); assay: ATG_LXRb_TRANS: Attagene TRANS-FACTORIAL HepG2 Assay for human Liver X Receptor beta (LXRb) (AID 2282981; active = hit-call score of the fitted dose curve at least 0.9, where 1 is the maximum); details: HepG2 Attagene TRANS GAL4-LXRb reporter, mRNA
Sequence of Oxysterols receptor LXR-beta (Homo sapiens) (P55055 whole entry, looked up, the tested form may be a part): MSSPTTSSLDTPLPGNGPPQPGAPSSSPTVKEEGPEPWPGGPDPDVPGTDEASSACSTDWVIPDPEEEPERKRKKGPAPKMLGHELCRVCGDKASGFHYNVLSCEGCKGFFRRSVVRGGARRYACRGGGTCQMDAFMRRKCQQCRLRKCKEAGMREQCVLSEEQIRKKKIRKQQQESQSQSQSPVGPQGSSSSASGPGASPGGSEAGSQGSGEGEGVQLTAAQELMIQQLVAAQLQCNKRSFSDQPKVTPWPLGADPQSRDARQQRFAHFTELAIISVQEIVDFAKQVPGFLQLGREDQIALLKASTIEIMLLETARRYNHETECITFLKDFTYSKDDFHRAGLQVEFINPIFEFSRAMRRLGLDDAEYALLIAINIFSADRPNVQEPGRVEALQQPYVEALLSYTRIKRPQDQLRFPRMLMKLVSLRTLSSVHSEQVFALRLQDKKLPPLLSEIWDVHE
Procedure, shortened: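 In this TRANS format, exogenous chimeric NR-Gal4 protein activity, not endogenous factors, drives reporter expression in transfected human HepG2 cells. Exposure lasted 24 h; reporter mRNA was read by fluorescent capillary electrophoresis.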

[16] = target: Nuclear receptor subfamily 4 group A member 2 (Homo sapiens) (UniProt P43354); assay: ATG_NURR1_TRANS: Attagene TRANS-FACTORIAL HepG2 Assay for human Nuclear Receptor Related Protein 1 (NURR1) (AID 2282985; active = hit-call score of the fitted dose curve at least 0.9, where 1 is the maximum); details: HepG2 Attagene TRANS reporter, mRNA readout
Sequence of Nuclear receptor subfamily 4 group A member 2 (Homo sapiens) (P43354 whole entry, looked up): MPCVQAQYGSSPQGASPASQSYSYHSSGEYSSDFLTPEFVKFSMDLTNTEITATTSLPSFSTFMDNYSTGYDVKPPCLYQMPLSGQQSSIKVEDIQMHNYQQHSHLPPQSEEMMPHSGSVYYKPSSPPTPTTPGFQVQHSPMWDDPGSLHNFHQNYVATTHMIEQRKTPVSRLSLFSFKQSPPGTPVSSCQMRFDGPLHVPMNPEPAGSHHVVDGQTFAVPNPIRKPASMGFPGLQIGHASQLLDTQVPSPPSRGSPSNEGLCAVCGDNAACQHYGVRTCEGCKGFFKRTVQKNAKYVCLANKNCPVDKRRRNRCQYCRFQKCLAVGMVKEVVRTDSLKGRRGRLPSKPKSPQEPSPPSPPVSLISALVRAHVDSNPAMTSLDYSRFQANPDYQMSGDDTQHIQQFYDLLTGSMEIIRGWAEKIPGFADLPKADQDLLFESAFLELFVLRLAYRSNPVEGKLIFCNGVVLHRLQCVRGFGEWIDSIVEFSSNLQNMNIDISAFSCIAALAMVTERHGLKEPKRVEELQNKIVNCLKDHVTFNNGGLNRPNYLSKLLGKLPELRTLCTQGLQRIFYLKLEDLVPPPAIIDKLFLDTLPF
Procedure, shortened: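 After 24 h chemical dosing, total RNA from transiently transfected HepG2 cells was reverse-transcribed and reporter cDNA PCR-amplified, FAM-labelled and analysed by capillary electrophoresis. Activity fitted in positive direction, DMSO as negative control.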

[17] = target: Nuclear receptor subfamily 1 group I member 3 (Homo sapiens) (UniProt Q14994); assay: ATG_CAR_TRANS: Attagene TRANS-FACTORIAL HepG2 Assay for human Constitutive Androstane Receptor (CAR) (AID 2282969; active = hit-call score of the fitted dose curve at least 0.9, where 1 is the maximum;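 also: activators raise reporter mRNA above DMSO so AC50 marks induction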); details: HepG2 Attagene TRANS-FACTORIAL CAR reporter
Sequence of Nuclear receptor subfamily 1 group I member 3 (Homo sapiens) (Q14994 whole entry, looked up, the tested form may be a part): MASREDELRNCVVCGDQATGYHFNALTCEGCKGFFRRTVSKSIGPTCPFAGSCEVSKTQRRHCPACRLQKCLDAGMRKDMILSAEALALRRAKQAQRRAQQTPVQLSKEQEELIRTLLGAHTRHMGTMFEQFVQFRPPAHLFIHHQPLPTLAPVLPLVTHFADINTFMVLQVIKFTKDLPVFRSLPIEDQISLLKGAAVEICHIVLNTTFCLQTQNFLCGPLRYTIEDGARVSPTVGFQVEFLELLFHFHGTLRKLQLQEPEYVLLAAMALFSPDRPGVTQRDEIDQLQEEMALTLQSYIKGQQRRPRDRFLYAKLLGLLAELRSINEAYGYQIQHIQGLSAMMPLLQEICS
Procedure, shortened: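 HepG2 cells transiently transfected with multiplexed GAL4-UAS reporter units expressing chimeric NR-Gal4 proteins; compound exposure 24 h. Reporter mRNA measured by RT-PCR, 6-FAM labelling, HpaI digestion and capillary electrophoresis; gain-of-signal fitted against DMSO baseline.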

[18] = target: Transcriptional activator Myb (Homo sapiens) (UniProt P10242); assay: ATG_Myb_CIS: Attagene CIS-FACTORIAL HepG2 Assay for human Myeloblastosis (Myb) Proto-Oncogene Transcription Factor (AID 2282986); details: HepG2 Attagene CIS-FACTORIAL Myb reporter transcription; actives raise or lower the signal
Sequence of Transcriptional activator Myb (Homo sapiens) (P10242 whole entry, looked up): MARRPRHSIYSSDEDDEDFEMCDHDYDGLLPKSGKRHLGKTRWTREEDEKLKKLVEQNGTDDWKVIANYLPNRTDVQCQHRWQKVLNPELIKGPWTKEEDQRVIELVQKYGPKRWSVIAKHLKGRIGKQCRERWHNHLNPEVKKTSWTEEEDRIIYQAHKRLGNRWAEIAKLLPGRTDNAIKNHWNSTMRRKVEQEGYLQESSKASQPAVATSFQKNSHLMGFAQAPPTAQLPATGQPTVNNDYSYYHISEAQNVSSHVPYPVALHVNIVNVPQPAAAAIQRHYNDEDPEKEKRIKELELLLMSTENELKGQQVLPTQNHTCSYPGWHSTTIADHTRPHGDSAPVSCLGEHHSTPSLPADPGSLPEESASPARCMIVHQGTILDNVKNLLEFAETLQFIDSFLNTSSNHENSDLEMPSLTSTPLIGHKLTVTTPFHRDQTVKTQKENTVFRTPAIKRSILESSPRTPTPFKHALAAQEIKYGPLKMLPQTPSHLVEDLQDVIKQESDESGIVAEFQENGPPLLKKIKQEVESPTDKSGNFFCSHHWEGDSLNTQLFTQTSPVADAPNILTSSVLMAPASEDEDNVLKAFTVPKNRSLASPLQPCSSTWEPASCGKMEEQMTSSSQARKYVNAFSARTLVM
Procedure, shortened: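 Endogenous transcription factor activity at a Myb-responsive cis element is reported in human liver HepG2 cells after 24 h chemical treatment. Reporter mRNA is detected by RT-PCR and capillary electrophoresis fluorescence, with DMSO as baseline.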

Measured: outcome

O=C(O)c1cccc(N(Cc2cccnc2)c2ccc(OC(F)F)c(OC(F)F)c2)c1
inactive: [1] | [2] | [3] | [4] | [5] | [6] | [7] | [8] | [9] | [10] | [11] | [12]

NC(=O)NO
inactive: [1] | [2] | [3] | [4] | [5] | [13] | [8] | [10] | [11]

CC(=O)OCCC(C)C
inactive: [1] | [2] | [14] | [4] | [5] | [15] | [8] | [16] | [10] | [11] | [12]

Cn1cnc([N+](=O)[O-])c1Sc1ncnc2nc[nH]c12
inactive: [1] | [2] | [17] | [4] | [13] | [7] | [15] | [8] | [18] | [10] | [11]

CC[C@H]1OC(=O)[C@H](C)[C@@H](O[C@H]2C[C@@](C)(OC)[C@@H](O)[C@H](C)O2)[C@H](C)[C@@H](O[C@@H]2O[C@H](C)C[C@H](N(C)C)[C@H]2O)[C@](C)(O)C[C@@H](C)C(=O)[C@H](C)[C@@H](O)[C@]1(C)O
inactive: [1] | [2] | [3] | [4] | [15] | [8] | [9] | [10] | [11] | [12]

COC(=O)CC(=O)OC
inactive: [1] | [2] | [3] | [4] | [13] | [8] | [16] | [18] | [10] | [11]

CC(=O)OC[C@H]1O[C@@](COC(C)=O)(O[C@H]2O[C@H](COC(C)=O)[C@@H](OC(C)=O)[C@H](OC(C)=O)[C@H]2OC(C)=O)[C@@H](OC(C)=O)[C@@H]1OC(C)=O
inactive: [1] | [2] | [3] | [4] | [5] | [15] | [8] | [9] | [18] | [10] | [11]
